Holding throughout (experiment): universal protein binding microarray (PBM); transcription factors of Arabidopsis thaliana; high values mean tight binding
The target in one assay is T1, GST-ANAC092(1-176) (Arabidopsis thaliana, UniProt Q9FKA0 1-176).
T1 sequence: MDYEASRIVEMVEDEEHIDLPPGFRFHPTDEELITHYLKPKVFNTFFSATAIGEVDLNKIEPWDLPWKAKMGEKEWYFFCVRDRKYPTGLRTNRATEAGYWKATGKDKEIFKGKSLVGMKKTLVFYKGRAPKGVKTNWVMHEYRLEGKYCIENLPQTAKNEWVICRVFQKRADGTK
As to conditions: protein: recombinant; tags: GST; chain copies: 2; dsDNA, one strand shown. Summed up:
(§1)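 Protein amounts were determined by A280 or anti-GST western blot after glutathione–Sepharose 4B purification of GST-tagged proteins induced in cells, with zinc acetate included for zinc-finger proteins. Duplicate runs at 200 to 500 nM final were done on custom all-10-mer Agilent 4 × 180K arrays made double-stranded by primer extension. The normalised enrichment score (E-score) over gapped and ungapped 8-mers is the measure of binding.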

Another assay has as its target T2, GST-ANAC019 NAC domain (Arabidopsis thaliana, UniProt Q9C932 14-162).
T2 sequence: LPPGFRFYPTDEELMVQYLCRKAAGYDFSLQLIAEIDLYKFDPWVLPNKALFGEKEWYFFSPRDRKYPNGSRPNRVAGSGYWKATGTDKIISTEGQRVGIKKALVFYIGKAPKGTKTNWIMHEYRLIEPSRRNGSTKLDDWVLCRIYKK
The note with it: protein: recombinant; tags: GST; chain copies: 2; dsDNA, one strand shown. In a few lines: as §1

Another assay addresses T3, GST-ANAC055(1-171) (Arabidopsis thaliana, UniProt Q9LDY8 1-171).
T3 sequence: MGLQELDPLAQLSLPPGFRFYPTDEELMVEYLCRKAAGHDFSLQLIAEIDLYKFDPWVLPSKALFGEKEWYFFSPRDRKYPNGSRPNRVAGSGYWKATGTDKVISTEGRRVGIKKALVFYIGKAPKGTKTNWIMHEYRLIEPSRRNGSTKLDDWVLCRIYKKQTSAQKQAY
The note with it: protein: recombinant; tags: GST; chain copies: 2; dsDNA, one strand shown. In a few lines: as §1

Another assay deals with T4, GST-ATAF1 NAC domain (Arabidopsis thaliana, UniProt Q39013 7-158).
T4 sequence: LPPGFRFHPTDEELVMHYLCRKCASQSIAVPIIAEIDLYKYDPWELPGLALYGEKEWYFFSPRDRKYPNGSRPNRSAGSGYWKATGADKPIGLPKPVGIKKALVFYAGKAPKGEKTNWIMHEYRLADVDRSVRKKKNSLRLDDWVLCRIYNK
As to conditions: protein: recombinant; tags: GST; chain copies: 2; dsDNA, one strand shown. Summed up: as §1

In assay [1] the target is T5, GST-ANAC092(1-285) full length (Arabidopsis thaliana, UniProt Q9FKA0 1-285).
T5 sequence: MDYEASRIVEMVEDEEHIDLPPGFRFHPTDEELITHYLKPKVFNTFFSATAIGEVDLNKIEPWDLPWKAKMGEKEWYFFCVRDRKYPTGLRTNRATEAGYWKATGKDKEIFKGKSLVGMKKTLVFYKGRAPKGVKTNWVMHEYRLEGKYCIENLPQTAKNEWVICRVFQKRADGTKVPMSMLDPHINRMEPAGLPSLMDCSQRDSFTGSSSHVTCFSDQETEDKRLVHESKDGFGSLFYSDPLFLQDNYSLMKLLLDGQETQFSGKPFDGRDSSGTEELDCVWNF
The note with it: protein: recombinant; tags: GST; chain copies: 2; dsDNA, one strand shown. In a few lines: as §1

The target in another assay is T6, GST-NAP(1-166) (Arabidopsis thaliana, UniProt O49255 1-166).
T6 sequence: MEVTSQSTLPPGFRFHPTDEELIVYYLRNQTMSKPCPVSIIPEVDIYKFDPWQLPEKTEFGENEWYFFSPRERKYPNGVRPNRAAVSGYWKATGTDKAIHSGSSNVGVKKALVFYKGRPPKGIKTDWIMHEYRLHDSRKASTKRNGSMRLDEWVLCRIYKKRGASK
The note with it: protein: recombinant; tags: GST; chain copies: 2; dsDNA, one strand shown. In a few lines:
as §1

A further assay addresses T7, GST-NST2(1-184) (Arabidopsis thaliana, UniProt Q9M274 1-184).
T7 sequence: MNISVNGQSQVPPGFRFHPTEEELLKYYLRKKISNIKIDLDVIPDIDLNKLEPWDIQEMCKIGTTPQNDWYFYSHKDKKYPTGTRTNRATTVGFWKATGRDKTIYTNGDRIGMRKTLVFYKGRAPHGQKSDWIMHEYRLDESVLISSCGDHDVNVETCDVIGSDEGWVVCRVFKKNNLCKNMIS
As to conditions: protein: recombinant; tags: GST; chain copies: 2; dsDNA, one strand shown. In a few lines: as §1

A further assay addresses T8, GST-SND1(1-203) (Arabidopsis thaliana, UniProt Q9LPI7 1-203).
T8 sequence: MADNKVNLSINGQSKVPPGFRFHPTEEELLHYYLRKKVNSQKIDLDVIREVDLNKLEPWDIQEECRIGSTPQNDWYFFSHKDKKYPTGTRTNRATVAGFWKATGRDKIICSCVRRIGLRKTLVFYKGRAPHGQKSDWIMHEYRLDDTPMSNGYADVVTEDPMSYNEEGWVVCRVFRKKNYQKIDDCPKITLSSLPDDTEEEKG
The note with it: protein: recombinant; tags: GST; chain copies: 2; dsDNA, one strand shown. Summed up: as §1

In another assay the target is T9, GST-VND3 NAC domain (Arabidopsis thaliana, UniProt Q9FH59 12-162).
T9 sequence: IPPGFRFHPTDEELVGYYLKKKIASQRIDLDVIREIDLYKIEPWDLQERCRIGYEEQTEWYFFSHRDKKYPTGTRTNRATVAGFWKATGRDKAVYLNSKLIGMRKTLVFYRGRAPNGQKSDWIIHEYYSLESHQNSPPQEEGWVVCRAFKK
The note with it: protein: recombinant; tags: GST; chain copies: 2; dsDNA, one strand shown. Summed up: as §1

The next assay has as its target T10, GST-VND7 NAC domain (Arabidopsis thaliana, UniProt Q9C8W9 9-158).
T10 sequence: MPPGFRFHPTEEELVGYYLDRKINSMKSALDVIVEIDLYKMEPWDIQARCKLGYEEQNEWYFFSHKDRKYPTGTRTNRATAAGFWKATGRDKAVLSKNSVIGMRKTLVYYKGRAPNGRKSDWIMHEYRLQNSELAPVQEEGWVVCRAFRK
As to conditions: protein: recombinant; tags: GST; chain copies: 2; dsDNA, one strand shown. Summed up:
as §1

The next assay deals with GST-WRKY1(266-371) (Arabidopsis thaliana, UniProt Q9SI37 266-371). The note with it: protein: recombinant; tags: GST; dsDNA, one strand shown. In a few lines:
as §1

The target of the next assay is GST-NTL6(1-168) (Arabidopsis thaliana, UniProt Q9SCK6 1-168). The note with it: protein: recombinant; tags: GST; chain copies: 2; dsDNA, one strand shown. Summed up:
as §1

The target in the next assay is T11, GST-NTL8 NAC domain (Arabidopsis thaliana, UniProt Q9XIN7 14-156).
T11 sequence: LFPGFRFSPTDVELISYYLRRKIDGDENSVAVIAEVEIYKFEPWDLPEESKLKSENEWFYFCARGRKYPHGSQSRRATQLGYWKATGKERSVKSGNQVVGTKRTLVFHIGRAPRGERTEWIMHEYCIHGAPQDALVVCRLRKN
The note with it: protein: recombinant; tags: GST; chain copies: 2; dsDNA, one strand shown. Summed up:
as §1

Chain of GST-WRKY1(266-371) (Q9SI37 266-371): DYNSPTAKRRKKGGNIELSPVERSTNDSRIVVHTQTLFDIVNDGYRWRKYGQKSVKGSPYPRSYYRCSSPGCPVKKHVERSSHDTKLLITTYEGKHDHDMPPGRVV
Chain of GST-NTL6(1-168) (Q9SCK6 1-168): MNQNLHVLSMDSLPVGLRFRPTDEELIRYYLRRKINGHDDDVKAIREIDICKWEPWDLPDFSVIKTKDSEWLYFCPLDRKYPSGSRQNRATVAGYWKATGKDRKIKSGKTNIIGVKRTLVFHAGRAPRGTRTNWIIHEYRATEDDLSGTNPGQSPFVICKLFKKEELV

For ATGACGTG, the binding signal with GST-ANAC092(1-176) came out at 0.458 E-score; with GST-ANAC019 NAC domain it was 0.311 E-score; with GST-ANAC055(1-171), 0.366 E-score; with GST-ATAF1 NAC domain, 0.317 E-score; in [1], 0.463 E-score; in the assay with GST-NAP(1-166), 0.36 E-score. Also, the binding signal was 0.258 E-score in the assay with GST-NST2(1-184); 0.326 E-score in the assay with GST-SND1(1-203); 0.366 E-score with GST-VND3 NAC domain; 0.322 E-score in the assay with GST-VND7 NAC domain; 0.0849 E-score with GST-WRKY1(266-371).

As to AACACGTC, the binding signal came out at 0.397 E-score with GST-ANAC092(1-176); 0.33 E-score with GST-ANAC019 NAC domain; 0.325 E-score with GST-ANAC055(1-171); 0.316 E-score in the assay with GST-ATAF1 NAC domain; 0.428 E-score in assay [1]; 0.262 E-score with GST-NAP(1-166). In addition, the binding signal with GST-NST2(1-184) came out at 0.0538 E-score; with GST-SND1(1-203) it was 0.12 E-score; with GST-VND3 NAC domain it was 0.343 E-score; in the assay with GST-VND7 NAC domain, 0.312 E-score; with GST-WRKY1(266-371), 0.131 E-score.

On to CACGTCAG, for which the binding signal in the assay with GST-ANAC092(1-176) came to 0.336 E-score; with GST-ANAC019 NAC domain, 0.261 E-score; with GST-ANAC055(1-171) it was 0.19 E-score; with GST-ATAF1 NAC domain, 0.203 E-score; in assay [1], 0.407 E-score; with GST-NAP(1-166) it was 0.154 E-score. Moreover, the binding signal with GST-SND1(1-203) worked out at 0.0864 E-score; with GST-VND3 NAC domain it was 0.127 E-score; with GST-VND7 NAC domain it was 0.214 E-score; in the assay with GST-WRKY1(266-371), 0.081 E-score.

Regarding ACACGTCT, the binding signal in the assay with GST-ANAC092(1-176) was 0.422 E-score; with GST-ANAC019 NAC domain it was 0.459 E-score; with GST-ANAC055(1-171), 0.405 E-score; in the assay with GST-ATAF1 NAC domain, 0.393 E-score; in assay [1], 0.425 E-score; with GST-NAP(1-166), 0.346 E-score. For the same sequence, the binding signal with GST-NST2(1-184) is 0.168 E-score; in the assay with GST-SND1(1-203) it was 0.174 E-score; with GST-VND3 NAC domain, 0.396 E-score; in the assay with GST-VND7 NAC domain, 0.421 E-score; in the assay with GST-WRKY1(266-371) it was 0.114 E-score.

GCGTGCAC: the binding signal with GST-ANAC092(1-176) stood at 0.372 E-score; in the assay with GST-ANAC019 NAC domain it was 0.255 E-score; with GST-ANAC055(1-171), 0.158 E-score; with GST-ATAF1 NAC domain it was 0.154 E-score; in assay [1], 0.415 E-score; with GST-NAP(1-166) it was 0.145 E-score. For the same sequence, the binding signal amounted to 0.169 E-score in the assay with GST-NST2(1-184); 0.198 E-score in the assay with GST-SND1(1-203); 0.16 E-score with GST-VND3 NAC domain; 0.216 E-score with GST-VND7 NAC domain; 0.0555 E-score with GST-WRKY1(266-371).

For GTAAGTAA, the binding signal is 0.246 E-score with GST-ANAC092(1-176); 0.474 E-score in the assay with GST-NTL6(1-168); 0.0906 E-score with GST-ANAC019 NAC domain; 0.199 E-score in the assay with GST-ANAC055(1-171); 0.245 E-score in the assay with GST-ATAF1 NAC domain; 0.334 E-score in assay [1]. For the same sequence, the binding signal with GST-NST2(1-184) was determined as 0.239 E-score; in the assay with GST-NTL8 NAC domain it was 0.195 E-score; with GST-SND1(1-203), 0.307 E-score; with GST-VND3 NAC domain, 0.279 E-score; with GST-VND7 NAC domain it was 0.186 E-score; with GST-WRKY1(266-371), 0.122 E-score.

As for CACGTCAA, the binding signal with GST-ANAC092(1-176) was 0.444 E-score; with GST-ANAC019 NAC domain it was 0.38 E-score; with GST-ANAC055(1-171), 0.324 E-score; with GST-ATAF1 NAC domain, 0.248 E-score; in assay [1] it was 0.448 E-score; with GST-NAP(1-166), 0.299 E-score. In addition, the binding signal stood at 0.252 E-score in the assay with GST-NST2(1-184); 0.313 E-score in the assay with GST-SND1(1-203); 0.332 E-score with GST-VND3 NAC domain; 0.278 E-score in the assay with GST-VND7 NAC domain; 0.403 E-score with GST-WRKY1(266-371).

(Values after article PMC4081100, “A DNA-binding-site landscape and regulatory network analysis for NAC transcription factors in Arabidopsis thaliana”.)
